Results on 40 compounds are retold here after PubChem BioAssay AID1494156 (National Center for Advancing Translational Sciences (NCATS), 2020).

Results filed as inconclusive are left out. Values without a mark were called inactive. Activity calls are given as the source filed them. The call rests on the fitted dose curve.

A short description of this experiment: VSV-G qHTS counterscreen for inhibitors of MERS-S pseudo-typed particle cell entry. The note with it: VSV-G pseudotyped particle cell entry, luciferase counterscreen; series mostly up to 57.1 µM; activity, negative = inhibition: at the top concentration. For orientation: qHTS replaces the single test concentration by a dilution series.
Take `CC(=O)OCC1=C(C(=O)O)N2C(=O)[C@@H](NC(=O)Cc3cccs3)[C@H]2SC1`: the “activity, negative = inhibition” value was -2.27%.

Take `O=C(Nc1ccc([N+](=O)[O-])cc1Cl)c1cc(Cl)ccc1O`: the Potency was 607 nM (active).

For the compound `N#CC(c1ccc(Cl)cc1)c1c(Cl)cc(-n2ncc(=O)[nH]c2=O)cc1Cl` (stereo not given), the Potency was 3830 nM (active).

Turning to `CC[C@H](C)C(=O)O[C@H]1C[C@@H](C)C=C2C=C[C@H](C)[C@H](CC[C@@H]3C[C@@H](O)CC(=O)O3)[C@H]21`, the “activity, negative = inhibition” value is -2.55%.

`Cc1oncc1C(=O)Nc1ccc(C(F)(F)F)cc1`: the “activity, negative = inhibition” value was 0%.

On to `Nc1nc(Cl)nc2c1ncn2C1CC(O)C(CO)O1` (stereo not given), for which the Potency was 9610 nM (active).

For `CC[C@@]1(O)C(=O)OCc2c1cc1n(c2=O)Cc2c-1nc1ccccc1c2/C=N/OC(C)(C)C`, the Potency was 10.8 nM (active).

With `COc1cc2nccc(Oc3ccc(NC(=O)NC4CC4)c(Cl)c3)c2cc1C(N)=O`, the Potency is 17100 nM (active).

As for `CC[C@@]1(O)C(=O)OCc2c1cc1n(c2=O)Cc2cc3c(CN(C)C)c(O)ccc3nc2-1`, the Potency was 85.7 nM (active).

For `C=CC1(C)CC(=O)C2(O)C(C)(O1)C(OC(C)=O)C(OC(=O)CCN(C)C)C1C(C)(C)CCC(O)C12C` (stereo not given), the “activity, negative = inhibition” value is 0%.

In the case of `CN1CCCCC1CCN1c2ccccc2Sc2ccc(S(C)=O)cc21` (stereo not given), the Potency was 27100 nM (active).

In the case of `O=c1c(C2CC(c3ccc(-c4ccc(Br)cc4)cc3)Cc3ccccc32)c(O)sc2ccccc12` (stereo not given), the Potency is 6070 nM (active).

For `C[C@H]1[C@H](OC(=O)CCC(=O)O)O[C@@H]2O[C@@]3(C)CC[C@H]4[C@H](C)CC[C@@H]1[C@@]24OO3`, the Potency was 681 nM (active).

`COc1cc2c(cc1Cc1cccc(Cl)c1F)c(=O)c(C(=O)O)cn2[C@H](CO)C(C)C`: the Potency is 192 nM (active).

As for `C=C(C)[C@H]1Cc2c(ccc3c2O[C@@H]2COc4cc(OC)c(OC)cc4[C@@H]2C3=O)O1`, the Potency is 10.8 nM (active).

In the case of `C=C1c2c(Cl)ccc(O)c2C(O)=C2C(=O)[C@@]3(O)C(O)=C(C(N)=O)C(=O)[C@@H](N(C)C)[C@@H]3[C@@H](O)[C@H]12`, the Potency is 19200 nM (active).

Consider `CC(=O)[C@]1(O)Cc2c(O)c3c(c(O)c2[C@@H](O[C@H]2C[C@H](N)[C@H](O)[C@H](C)O2)C1)C(=O)c1ccccc1C3=O`, for which the Potency was 2150 nM (active).

On to `Cc1c(N)nc(C(CC(N)=O)NCC(N)C(N)=O)nc1C(=O)NC(C(=O)NC(C)C(O)C(C)C(=O)NC(C(=O)NCCc1nc(-c2nc(C(=O)NCCCN[C@@H](C)c3ccccc3)cs2)cs1)C(C)O)C(O[C@@H]1O[C@@H](CO)[C@@H](O)[C@H](O)[C@@H]1O[C@H]1O[C@H](CO)[C@@H](O)[C@H](OC(N)=O)[C@@H]1O)c1cnc[nH]1` (stereo not given in full), for which the Potency is 764 nM (active).

As to `C=CC(=O)Nc1cc(Nc2nccc(-c3cn(C)c4ccccc34)n2)c(OC)cc1N(C)CCN(C)C`, the Potency is 30400 nM (active).

As to `CC(C)(C)c1ccc(C(=O)CCCN2CCC(OC(c3ccccc3)c3ccccc3)CC2)cc1`, the Potency is 8570 nM (active).

Consider `COc1cc([C@@H]2c3cc4c(cc3C(O[C@@H]3O[C@@H]5CO[C@@H](c6cccs6)OC5[C@H](O)[C@H]3O)C3COC(=O)[C@@H]32)OCO4)cc(OC)c1O` (stereo not given in full), for which the Potency was 192 nM (active).

Turning to `C[C@]12CC[C@H](O)C[C@H]1CCC1C2CC[C@]2(C)[C@@H](c3ccc(=O)oc3)C[C@H]3O[C@]132` (stereo not given in full), the Potency was 4820 nM (active).

Turning to `Oc1c(Cl)cc(Cl)c(Cl)c1Cc1c(O)c(Cl)cc(Cl)c1Cl`, the Potency was 1080 nM (active).

For `COc1cccc2c1C(=O)c1c(O)c3c(c(O)c1C2=O)C[C@@](O)(C(C)=O)C[C@@H]3O[C@H]1C[C@H](N)[C@H](O)[C@H](C)O1`, the Potency was 1920 nM (active).

As for `CCN(CC)CCNC(=O)c1c(C)[nH]c(/C=C2\C(=O)Nc3ccc(F)cc32)c1C`, the Potency is 7640 nM (active).

As to `CN(C)[C@@H](CCOc1cccc2ccccc12)c1ccccc1`, the Potency is 21500 nM (active).

As to `Cc1nnc(C(=O)NC(C)(C)c2nc(C(=O)NCc3ccc(F)cc3)c(O)c(=O)n2C)o1`, the Potency is 3.8 nM (active).

Turning to `O=C(Nc1ccc(Cl)cc1)Nc1ccc(Cl)c(C(F)(F)F)c1`, the Potency was 10800 nM (active).

As for `O=C1c2c(O)ccc(O)c2C(=O)c2c(NCCNCCO)ccc(NCCNCCO)c21`, the Potency is 541 nM (active).

As for `O=C1CCc2ccc(OCCCCN3CCN(c4cccc(Cl)c4Cl)CC3)cc2N1`, the Potency is 13600 nM (active).

In the case of `COc1ccc2cc1Oc1ccc(cc1)C[C@H]1c3c(cc4c(c3Oc3cc5c(cc3OC)CCN(C)[C@@H]5C2)OCO4)CCN1C`, the Potency was 21500 nM (active).

As to `CCCCCCCCCCCC[n+]1ccc2ccccc2c1`, the Potency is 1520 nM (active).

Turning to `C[C@@H](c1nc(-c2ccc(C#N)cc2)cs1)[C@](O)(Cn1cncn1)c1cc(F)ccc1F`, the Potency was 2150 nM (active).

In the case of `Cc1nn(C)c2c1C(c1ccccc1F)=NCC(=O)N2C`, the Potency is 6070 nM (active).

In the case of `C[C@@H]1CCO[C@H]2Cn3cc(C(=O)NCc4ccc(F)cc4F)c(=O)c(O)c3C(=O)N12`, the Potency was 1.5 nM (active).

`COc1ccc2cc3[n+](cc2c1OC)CCc1cc2c(cc1-3)OCO2`: the Potency was 8570 nM (active).

With `CC(C)OC(=O)[C@H](C)N[P@](=O)(CO[C@H](C)Cn1cnc2c(N)ncnc21)Oc1ccccc1`, the Potency is 27.1 nM (active).

On to `CC(=O)Oc1ccccc1C(=O)Nc1ncc([N+](=O)[O-])s1`, for which the Potency was 10800 nM (active).

As to `CN(C/C=C/c1ccccc1)Cc1cccc2ccccc12`, the “activity, negative = inhibition” value was -16.4%.

Regarding `CCCCCCCCCCCCCC[n+]1ccc(C)cc1`, the Potency is 1710 nM (active).
